FMDV antiviral: High Throughput Screening for Foot and Mouth Disease Virus Antivirals; FMDV antiviral cell-based qHTS; Potency, µM (doses to about 57.9 µM), usual class: inhibitors; 410,000 tested, 1.2% active; AID 1159524, 2015; calls by dose curve; tested in HEK293T cells; further: read-out not given here; nearly all actives have a fitted effect of over 45% in size
VACV Venus inh: qHTS for Stage-Specific Inhibitors of Vaccinia Orthopoxvirus: Venus Reporter Primary qHTS. 330,000 tested, 0.46% active. Vaccinia virus Venus reporter expression, fluorescence. Potency, µM (top dose mostly 36.5 µM), usual class: inhibitors; calls by dose curve; tested in A549 cells; further: nearly all actives have a fitted effect of over 30% in size
Giardia FBPA inh-1: qHTS Assay for Inhibitors of Fructose-1,6-bisphosphate Aldolase from Giardia Lamblia; purified Giardia FBPA; Potency, µM (series often up to 59.6 µM), usual class: inhibitors; 290,000 tested, 0.71% active; further: nearly all actives have a fitted effect of over 55% in size
Target sequence (A8B2U2 whole entry, looked up): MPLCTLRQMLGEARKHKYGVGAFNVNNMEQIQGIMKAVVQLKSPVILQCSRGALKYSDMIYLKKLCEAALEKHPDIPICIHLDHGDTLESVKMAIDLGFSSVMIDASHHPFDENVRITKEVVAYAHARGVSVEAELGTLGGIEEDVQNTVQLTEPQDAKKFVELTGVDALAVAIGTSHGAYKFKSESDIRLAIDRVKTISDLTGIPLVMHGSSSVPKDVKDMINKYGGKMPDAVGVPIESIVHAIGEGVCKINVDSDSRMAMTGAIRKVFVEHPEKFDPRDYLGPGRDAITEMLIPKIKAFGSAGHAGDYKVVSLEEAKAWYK
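Giardia FBPA (40 nM reagent) was preincubated 10 min at RT with compound (up to 57.5 uM final), then substrate plus GAPDH/TPI/NAD/arsenate coupling system with diaphorase/resazurin was added; resorufin fluorescence (525/598 nm) was read after 20 min.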
VACV mCherry inh: qHTS for Stage-Specific Inhibitors of Vaccinia Orthopoxvirus: mCherry Reporter Primary qHTS. Vaccinia virus mCherry reporter infection, fluorescence. Potency, µM (doses to about 36.5 µM), actives largely listed as inhibitors. 310,000 tested, 0.63% active; calls by dose curve; tested in A549 cells; further: nearly all actives have a fitted effect of over 35% in size
Giardia growth: qHTS Assay for Inhibitors of Fructose-1,6-bisphosphate Aldolase from Giardia Lamblia: Giardia lamblia growth inhibition. shares compounds with Giardia FBPA inh-1. Giardia lamblia trophozoite growth inhibition. Potency, µM (highest dose often 57.5 µM), usual class: inhibitors. 1,500 tested, 5% active. AID 2785, 2010;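 further: trophozoites exposed to compound for 48 h at 37 °C; nearly all actives have a fitted effect of over 70% in size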
Mammal cell tox: qHTS Assay for Inhibitors of Fructose-1,6-bisphosphate Aldolase from Giardia Lamblia: Mammalian cellular toxicity | 1,500 tested, 4% active | mammalian cell viability counter-screen, qHTS | shares compounds with Giardia FBPA inh-1 | AID 2786, 2010 | Potency, µM (series often up to 57.5 µM), usual class: inhibitors;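 further: Chinese hamster ovary cells used as mammalian cytotoxicity surrogate; viability measured as cellular ATP by luminescence; compound exposure lasted 48 h before reading; nearly all actives have a fitted effect of over 60% in size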
Giardia FBPA inh-2: qHTS Assay for Inhibitors of Fructose-1,6-bisphosphate Aldolase from Giardia Lamblia: Primary screen confirmation; purified Giardia aldolase enzyme activity, qHTS; Potency, µM (series often up to 57.5 µM), most hits filed as inhibitors; shares compounds with Giardia FBPA inh-1; AID 2787, 2010; 1,500 tested, 5% active; further: nearly all actives have a fitted effect of over 45% in size
Rabbit aldolase: qHTS Assay for Inhibitors of Fructose-1,6-bisphosphate Aldolase from Giardia Lamblia: Rabbit FBPA Selectivity; shares compounds with Giardia FBPA inh-1; Rabbit muscle FBPA enzyme inhibition, selectivity counter-screen; Potency, µM (highest dose often 57.5 µM), most hits filed as inhibitors; 1,500 tested, 4% active; further: nearly all actives have a fitted effect of over 60% in size
Target sequence (P00883 whole entry, looked up): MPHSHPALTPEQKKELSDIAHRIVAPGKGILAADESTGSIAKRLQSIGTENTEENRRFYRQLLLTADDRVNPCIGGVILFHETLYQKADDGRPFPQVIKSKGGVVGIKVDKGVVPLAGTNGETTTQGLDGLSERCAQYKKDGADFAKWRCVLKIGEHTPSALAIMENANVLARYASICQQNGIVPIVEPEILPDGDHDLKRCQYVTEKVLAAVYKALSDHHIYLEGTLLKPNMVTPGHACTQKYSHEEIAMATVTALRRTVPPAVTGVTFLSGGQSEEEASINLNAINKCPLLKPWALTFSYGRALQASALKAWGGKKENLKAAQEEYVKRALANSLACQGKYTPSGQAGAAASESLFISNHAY
GAPDH counter: qHTS Assay for Inhibitors of Fructose-1,6-bisphosphate Aldolase from Giardia Lamblia: Coupling assay counterscreen confirmation; shares compounds with Giardia FBPA inh-1; GAPDH coupling enzyme counterscreen, biochemical, qHTS; Potency, µM (doses to about 57.5 µM), hits mostly inhibitors; 1,500 tested, 6% active; AID 2795, 2010; further: nearly all actives have a fitted effect of over 55% in size
Hits are given with their value; [ ] = remark or other dose. An excerpt weighted towards active compounds, which were near 2.2% of everything screened. Unless noted, the call rests on the fitted dose curve; in most records, active means well fitted curve in the direction sought with a large enough effect; inconclusive means small, poorly fitted or top-dose-only effect, or another doubt; inactive means no such curve, though single readings can be large; an effect the other way counts as inactive or inconclusive.

How did Cc1ccccc1NC(=O)c1nc2nccc(C)n2n1 do in these assays?
Giardia FBPA inh-1: inactive

Results for Cn1cc(Cl)c(C(=O)Nc2nccs2)n1 ?
FMDV antiviral: inactive; VACV Venus inh: inactive; VACV mCherry inh: inactive

Results for O=C(CSc1n[nH]c(-c2ccccc2)n1)c1ccc(O)c(O)c1 ?
FMDV antiviral: inactive; VACV Venus inh: inactive; Giardia FBPA inh-1: 8.91µM; VACV mCherry inh: inactive; Giardia growth: inactive[10.4 µM]; Mammal cell tox: inactive; Giardia FBPA inh-2: inactive; Rabbit aldolase: inactive; GAPDH counter: inactive

Results for CCn1cc(Cl)c(C(=O)Nc2nccs2)n1 ?
FMDV antiviral: inactive; VACV Venus inh: inactive; Giardia FBPA inh-1: 4µM; VACV mCherry inh: inactive; Giardia growth: inactive[10.4 µM]; Mammal cell tox: inactive; Giardia FBPA inh-2: inactive; Rabbit aldolase: inactive; GAPDH counter: inactive

How did COCc1[nH]c(=S)c(C#N)cc1C(=O)OC do in these assays?
FMDV antiviral: inactive; VACV Venus inh: inactive[7.34 µM]; Giardia FBPA inh-1: 16µM; VACV mCherry inh: inactive[7.34 µM]; Giardia growth: inactive; Mammal cell tox: inactive; Giardia FBPA inh-2: inactive; Rabbit aldolase: inactive; GAPDH counter: inactive

What do the screens show for `COc1ccccc1N1CCN(CC(=O)Nc2ccc3c(c2)OCCO3)CC1`?
FMDV antiviral: inactive; Giardia FBPA inh-1: 18µM; Giardia growth: inactive; Mammal cell tox: inactive; Giardia FBPA inh-2: inactive; Rabbit aldolase: inactive; GAPDH counter: inactive

Results for Cn1c(=O)n(C)c2cc(NC(=O)CCl)ccc21 ?
FMDV antiviral: inconclusive; Giardia FBPA inh-1: inactive

What do the screens show for `Cc1ccnc2nc(C(=O)Nc3nc(-c4ccccn4)cs3)nn12`?
FMDV antiviral: inactive; VACV Venus inh: inactive; Giardia FBPA inh-1: 16µM; VACV mCherry inh: inactive; Giardia growth: inconclusive; Mammal cell tox: inactive; Giardia FBPA inh-2: inactive; Rabbit aldolase: inactive; GAPDH counter: inactive

How did Cc1ccc(OCCCn2ccnc2)c(Br)c1 do in these assays?
FMDV antiviral: inactive; Giardia FBPA inh-1: 18µM; Giardia growth: inactive[10.4 µM]; Mammal cell tox: inactive; Giardia FBPA inh-2: inactive; Rabbit aldolase: inactive; GAPDH counter: inactive

What do the screens show for `O=c1[nH]c2cc([N+](=O)[O-])cc([N+](=O)[O-])c2[nH]c1=O`?
Giardia FBPA inh-1: inactive

What do the screens show for `c1ccc2cc(OCCCn3ccnc3)ccc2c1`?
FMDV antiviral: inactive; VACV Venus inh: inactive; Giardia FBPA inh-1: 22µM; VACV mCherry inh: inactive; Giardia growth: inactive; Mammal cell tox: inactive; Giardia FBPA inh-2: inactive; Rabbit aldolase: inactive; GAPDH counter: inactive

What do the screens show for `COc1ccc(CCn2c(NN)nc3c2c(=O)[nH]c(=O)n3C)cc1`?
FMDV antiviral: inactive; VACV Venus inh: inactive; Giardia FBPA inh-1: 5µM; VACV mCherry inh: inactive; Giardia growth: inactive[10.4 µM]; Mammal cell tox: inactive; Giardia FBPA inh-2: 31.6µM; Rabbit aldolase: inconclusive; GAPDH counter: 25.1µM

What do the screens show for `COc1ccccc1CN1CCN(C(=O)COc2ccc3ccccc3c2)CC1`?
FMDV antiviral: inactive; Giardia FBPA inh-1: 20µM; Giardia growth: inactive[10.4 µM]; Mammal cell tox: inactive; Giardia FBPA inh-2: inactive; Rabbit aldolase: inactive; GAPDH counter: inactive

Results for CN(C)c1ccc(/C=C/c2ccnc3ccccc23)cc1N ?
VACV Venus inh: inactive; VACV mCherry inh: inactive

Results for c1cncc(OC2CCN(Cc3ccc4c(c3)CN(Cc3ccc5c(c3)OCO5)CCO4)CC2)c1 ?
FMDV antiviral: inconclusive; VACV Venus inh: inactive; VACV mCherry inh: inactive

How did C[C@H](NC(=O)c1ccco1)C(=O)Nc1nc(-c2ccccn2)cs1 do in these assays?
FMDV antiviral: inactive; VACV Venus inh: inactive; VACV mCherry inh: inactive

What do the screens show for `OC[C@H]1OC(O)[C@H](O)[C@@H](O)[C@@H]1O` (some centres not stated)?
Giardia FBPA inh-1: inactive

What do the screens show for `COC(=O)c1cccc(OCC(O)Cn2cnc3cc(C)c(C)cc32)c1` (configuration not stated)?
FMDV antiviral: inactive; Giardia FBPA inh-1: inactive

Results for Cc1ccc([N+](=O)[O-])cc1NC(=S)NC(=O)c1c(Cl)cnn1C ?
FMDV antiviral: inactive; Giardia FBPA inh-1: 7.9µM; Giardia growth: inactive; Mammal cell tox: inactive; Giardia FBPA inh-2: inactive; Rabbit aldolase: inactive; GAPDH counter: inactive

How did O=C(NC(Cc1ccccc1)C(=O)O)/C(=C/c1ccc([N+](=O)[O-])cc1)NC(=O)c1ccc(Br)o1 (configuration not stated) do in these assays?
FMDV antiviral: inactive; VACV Venus inh: inactive; Giardia FBPA inh-1: inactive; VACV mCherry inh: inactive

How did Cc1ccc(S(=O)(=O)N(C)c2ccc(C(=O)Nc3ccccn3)cc2)cc1 do in these assays?
FMDV antiviral: inconclusive; VACV Venus inh: inactive; VACV mCherry inh: inactive

What do the screens show for `COc1cc(C(=O)NC(=S)N2C[C@H]3C[C@H](C2)c2cccc(=O)n2C3)cc(OC)c1OC`?
FMDV antiviral: inactive; VACV Venus inh: inactive; Giardia FBPA inh-1: 11.2µM; VACV mCherry inh: inactive; Giardia growth: inactive[10.4 µM]; Mammal cell tox: inactive; Giardia FBPA inh-2: inactive; Rabbit aldolase: inactive; GAPDH counter: inactive

How did O=C(Nc1nc(-c2ccccn2)cs1)c1cccc(-n2cnnn2)c1 do in these assays?
FMDV antiviral: inactive; Giardia FBPA inh-1: 5µM; Giardia growth: inconclusive; Mammal cell tox: 32µM; Giardia FBPA inh-2: inactive; Rabbit aldolase: inactive; GAPDH counter: inactive

What do the screens show for `O=S(=O)(/C=C/c1ccccc1)N1CCC(n2c(C3CCCO3)nc3cccnc32)CC1` (configuration not stated)?
FMDV antiviral: inactive; VACV Venus inh: inactive; VACV mCherry inh: inactive
